Compounds with a hit are over-represented: about 27% of the library has one in this group of screens.
CYP2C19 act: human CYP2C19 activators, primary screen, biochemical, luminescence | recombinant CYP2C19, luciferin-H EGE luminescence; hits give high values; 0 = fully inhibited enzyme, 1 = untreated enzyme | activation factor at 5 µM | 96,000 tested, under 10 active;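 active = activation factor of at least 2 at 5 µM in the primary screen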;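 also: 0 = wells with 2.5 mM tranylcypromine and 1 = vehicle-only wells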
sEH act: soluble epoxide hydrolase activators, primary screen, biochemical, human sEH. Bifunctional epoxide hydrolase 2 (Homo sapiens), P34913. purified human sEH enzymatic activity, activator screen. activation, % at 2 µM. actives 0.04% (n = 91,000); in the data active = activation above about 37%
Target sequence (P34913 whole entry, looked up): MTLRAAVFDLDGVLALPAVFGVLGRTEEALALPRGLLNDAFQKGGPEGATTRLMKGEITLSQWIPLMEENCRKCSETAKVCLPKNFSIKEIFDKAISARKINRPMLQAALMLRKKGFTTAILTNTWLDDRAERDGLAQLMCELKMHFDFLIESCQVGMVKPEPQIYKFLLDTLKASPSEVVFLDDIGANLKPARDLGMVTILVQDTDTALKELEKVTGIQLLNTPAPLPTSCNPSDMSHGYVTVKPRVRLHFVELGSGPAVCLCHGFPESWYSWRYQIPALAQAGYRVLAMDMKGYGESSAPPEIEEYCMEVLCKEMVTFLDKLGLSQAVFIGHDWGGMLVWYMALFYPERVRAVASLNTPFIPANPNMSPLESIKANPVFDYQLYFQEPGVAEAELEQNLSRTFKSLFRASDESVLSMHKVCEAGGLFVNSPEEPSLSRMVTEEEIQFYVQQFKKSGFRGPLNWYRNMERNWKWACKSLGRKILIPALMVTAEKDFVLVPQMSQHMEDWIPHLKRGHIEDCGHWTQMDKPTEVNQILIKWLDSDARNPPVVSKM
sEH inhibitor: soluble epoxide hydrolase inhibitors, primary screen, biochemical, human sEH; actives 0.34% (n = 91,000); inhibition, % at 2 µM; Bifunctional epoxide hydrolase 2 (Homo sapiens), P34913; recombinant human sEH enzymatic activity assay; AID 707, 2007; in the data active = inhibition above about 80%
CYP2C9 act: human CYP2C9 activators, primary screen, biochemical, luminescence; Cytochrome P450 2C9 (Homo sapiens), P11712; recombinant CYP2C9, luciferin-H conversion; hits give high values; factor 1 = untreated enzyme, 0 = blocked; activation factor at 5 µM; actives 1.4% (n = 96,000); AID 1024, 2008;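 active = activation factor of 2 or more for CYP2C9 at a 5 µM dose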;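 also: 0 = sulfaphenazole-blocked wells and 1 = vehicle-only wells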
CYP2C9 inh: blockers of cytochrome P450 2C9 activity – biochemical, luminescence, ADME assay, primary screen; P11712; CYP2C9 Supersomes, luciferin-H conversion; inhibition, % at 5 µM; actives 20% (n = 96,000);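 active = blocking of liver enzyme CYP2C9 beyond about 50% at 5 µM, limit read from the data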
CYP2C19 inh: blockers of cytochrome P450 2C19 activity – biochemical, luminescence, ADME assay, primary screen; P33261; CYP2C19 Supersomes, luciferin-H EGE luminescence, 30 min; inhibition, % at 5 µM; actives 21% (n = 96,000); AID 778, 2007;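 active = CYP2C19 inhibition above a set limit at 5 µM in the primary screen, cut at about 50% in these data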;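 also: plate controls were negative control wells for no effect and 2.5 mM tranylcypromine positive control for full effect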
An asterisk follows results filed as active; · = not tested or not shown.

SMILES | CYP2C19 act | sEH act | sEH inhibitor | CYP2C9 act | CYP2C9 inh | CYP2C19 inh
COC(=O)c1cc(C(=O)c2ccc(Cl)cc2Cl)cn1C | 0.4 | 1 | 1 | 0.9 | 14 | 58*
CCC1CCCCN1C(=O)c1c[nH]c2ccc(S(=O)(=O)N(C)c3ccc(Cl)cc3)cc2c1=O (centres undefined) | 0.3 | -4 | 4 | 0.2 | 83* | 74*
Cc1c(Cl)c(-c2n[nH]c(=S)n2-c2ccc(F)cc2)nn1C | 1 | 1 | 2 | 1.1 | -9 | -3
COc1cc(NC(=O)C2CCN(S(=O)(=O)c3cccnc3)CC2)cc(OC)c1OC | 1.1 | 2 | -4 | 0.9 | 8 | -6
Cc1ccccc1NC1C=CS(=O)(=O)C1 (centres undefined) | 0.9 | 11 | -12 | 0.9 | 5 | 9
O=C(Nc1ccc(Cl)cc1)NC1CCCCC1Cc1ccco1 (centres undefined) | 0.9 | · | · | 0.4 | 59* | 10
O=C(Oc1ccccc1N1C(=O)C2CCCCC2C1=O)c1ccc(Cl)cc1 (centres undefined) | 0.8 | 15 | -12 | 1.3 | -33 | 15
CCn1c(SCC(=O)c2cc(C)n(C)c2C)nnc1-c1ccccc1 | 0 | -4 | -2 | 1.5 | -45 | 100*
CCn1c(SCC(=O)O)nnc1-c1ccccc1 | 0.9 | 0 | -1 | 1 | 3 | 7
CC(=O)c1sc(NC(=O)c2cc3c(C)nn(-c4ccccc4)c3s2)nc1C | 1 | 8 | -5 | 0.9 | 8 | 2
CC1(C)C2CCC1(CS(=O)(=O)N1CCOCC1)C(=O)C2 (centres undefined) | 1 | -10 | 11 | 1.4 | -36 | 0
O=C(Cc1ccc(F)cc1)Nc1ccc(F)c([N+](=O)[O-])c1 | 0.4 | -5 | 8 | 0.7 | 28 | 56*
Fc1ccc(-c2nc3nc4ccccc4nc3n2Cc2ccco2)cc1 | 0.9 | -11 | 10 | 0.7 | 29 | 13
O=C(NC1CCCC1)C(c1cccs1)N(Cc1ccco1)C(=O)c1csnn1 (centres undefined) | 0.7 | -3 | 3 | 0.9 | 11 | 25
Cc1[nH]c2ccccc2c1Cc1nnc(SCC(=O)NCc2ccco2)o1 | 0.5 | · | · | 2.6* | -158 | 47
CCOC(=O)N1CCC(N(CCOC)C(=O)Nc2ccc(Cl)c(Cl)c2)CC1 | 0.6 | · | · | 0.8 | 15 | 40
CC(=O)Nc1ccc(S(=O)(=O)NC(CC(=O)NCCCN2CCOCC2)C(C)C)cc1 (centres undefined) | 1.1 | 1 | -2 | 1 | -4 | -5
CCCCOC(=O)/C(=C\c1ccc([N+](=O)[O-])o1)NC(=O)c1ccccc1 | · | -2 | 6 | · | · | ·
Cc1ccc(S(=O)(=O)N(C)Cc2ccc(-c3nnc4n3CCC4)cc2)cc1 | 0.1 | 3 | -3 | 0.6 | 41 | 88*
N/C(Cc1ccc(Cl)cc1)=N\OC(=O)c1cccc2ccccc12 | 0.9 | 4 | -4 | 2* | -103 | 12
COc1ccc(S(=O)(=O)N2CCN(C(=O)c3c(C)nn(-c4ccccc4)c3Cl)CC2)cc1 | 0.1 | 10 | -10 | 0.1 | 90* | 88*
Cc1ccc(CCN2CC(C(=O)NCCCN3CCOCC3)CC2=O)cc1 (centres undefined) | 1.1 | · | · | 1.1 | -10 | -9
CNC(=S)N/N=C/c1c(C)nn(-c2ccccc2)c1Cl | 0.9 | 15 | -12 | 0.7 | 30 | 9
CC(=O)c1cc2c(cc1NC(=O)CCCC(=O)O)OCO2 | 1.2 | 12 | -13 | 1.2 | -16 | -23
O=C(Cc1c(O)c2ccccc2[nH]c1=O)NC1CCCCCCC1 | 0.9 | · | · | 0.9 | 11 | 9
CC(C)(C)C(=O)N=C1SC2CS(=O)(=O)CC2N1c1ccc2c(c1)OCO2 (centres undefined) | 0.4 | -6 | 4 | 0.4 | 63* | 57*
O=C(O)c1ccc(Cl)c(NC(=O)C2CCCN2S(=O)(=O)c2cccc3nsnc23)c1 (centres undefined) | 1.2 | 3 | -3 | 1 | -4 | -19
COc1ccc(Oc2cc(C(F)(F)F)cnc2C(N)=O)cc1 | 0.3 | -2 | 2 | 0.6 | 36 | 67*
Fc1ccc(Cn2nnnc2CN2CCc3ccccc3C2)cc1 | 0.4 | · | · | 0.5 | 47 | 58*

Screens from PubChem BioAssay.
